Results published in PubChem BioAssay (NCI).
About 79,000 compounds went through this panel and 15% of them were active in at least one assay; those are over-represented in the sample as a whole. Calls of active or inactive are those of the source. No stated cut-off is given here; in the data, active means growth inhibition above about 70%; inactive means the rest.

Key:
[1] = NCI Yeast Anticancer Drug Screen. Data for the wt1 strain (AID 149);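 further: 0% = growth of vehicle-treated wt1 cultures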; conditions: S. cerevisiae wt1 strain (SPY 50644) growth inhibition, active compounds read high
Summary of the method: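 Yeast wt1 strain exposed to compounds; growth inhibition measured relative to vehicle-treated controls.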

[2] = NCI Yeast Anticancer Drug Screen. Data for the rad50EPP+ strain (AID 151);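 further: 0% = growth of vehicle-treated control cultures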; conditions: S. cerevisiae rad50 mutant strain, active compounds read high
Summary of the method: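 Read-out is yeast growth inhibition relative to vehicle; cells used were the rad50EPP+ strain.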

[3] = NCI Yeast Anticancer Drug Screen. Data for the mgt1 strain (AID 153); conditions: S. cerevisiae mgt1 mutant growth inhibition, active compounds read high
Summary of the method: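 Measured: inhibition of mgt1 yeast growth by compound, normalized to vehicle-treated cultures.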

[4] = NCI Yeast Anticancer Drug Screen. Data for the rad50 strain (AID 155);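 further: 0% = growth of vehicle-only cultures of the same strain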; conditions: S. cerevisiae rad50 strain growth inhibition, active compounds read high
Summary of the method: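 Yeast carrying a defined DNA repair defect were exposed to test compounds, and growth was compared with vehicle-treated controls to give percent inhibition.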

[5] = NCI Yeast Anticancer Drug Screen. Data for the mec2-1 strain (AID 157); conditions: S. cerevisiae mec2-1 strain, active compounds read high
Summary of the method: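 Using mec2-1 yeast: add compound, measure growth, express inhibition versus vehicle-treated cultures.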

[6] = NCI Yeast Anticancer Drug Screen. Data for the rad14 strain (AID 159);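 further: 0% = growth of vehicle-treated control cultures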; conditions: S. cerevisiae rad14 strain growth inhibition, active compounds read high
Summary of the method: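 Yeast cells carrying a defined DNA-repair defect were exposed to compounds, and growth inhibition was calculated relative to vehicle-treated control cultures.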

[7] = NCI Yeast Anticancer Drug Screen. Data for the sgs1 mgt1 strain (AID 161);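 further: 0% = growth of cultures given vehicle only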; conditions: S. cerevisiae sgs1 mgt1 strain, active compounds read high
Summary of the method: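 Yeast cells carrying a defined DNA-repair defect were exposed to test compounds. Growth inhibition was measured relative to vehicle-treated controls.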

[8] = NCI Yeast Anticancer Drug Screen. Data for the CLN2oe strain (AID 163);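 further: 0% = growth of vehicle-only control cultures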; conditions: S. cerevisiae CLN2oe strain, active compounds read high
Summary of the method: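 Whole-cell yeast growth assay. A strain engineered for altered cell-cycle control received compound, and inhibition relative to vehicle-treated cultures was recorded.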

[9] = NCI Yeast Anticancer Drug Screen. Data for the cln2 rad14 strain (AID 165);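 further: 0% = growth equal to vehicle treated cultures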; conditions: S. cerevisiae cln2 rad14 strain, active compounds read high
Summary of the method: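 Yeast strain cln2 rad14, bearing defects in cell cycle control and DNA repair, serves as the test system; values reflect growth inhibition compared with vehicle.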

[10] = NCI Yeast Anticancer Drug Screen. Data for the bub3 strain (AID 167); conditions: S. cerevisiae bub3 mutant strain, active compounds read high
Summary of the method: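 Compounds were applied to a genetically altered yeast strain carrying a cell-cycle control defect. Growth inhibition was scored against vehicle-treated controls.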

[11] = NCI Yeast Anticancer Drug Screen. Data for the wt2 strain (AID 169);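 further: 0% = growth of vehicle-treated yeast cultures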; conditions: S. cerevisiae wt2 strain growth inhibition, active compounds read high
Summary of the method: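 Treated yeast vs. vehicle-treated yeast: growth inhibition determined.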

[12] = NCI Yeast Anticancer Drug Screen. Data for the mlh1 strain (AID 171);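 further: 0% = growth of vehicle-treated control cultures of the same strain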; conditions: S. cerevisiae mlh1 strain growth inhibition, active compounds read high
Summary of the method: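 A yeast strain with a defined genetic lesion serves as the test organism. Cultures receive compound or vehicle, and growth is measured.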

[13] = NCI Yeast Anticancer Drug Screen. Data for the sgs1 strain (AID 173);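 further: 0% = growth of vehicle-only control cultures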; conditions: S. cerevisiae sgs1 mutant, active compounds read high
Summary of the method: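 A genetically defined yeast mutant is incubated with the test compound, and its growth is compared to that of the same strain given vehicle.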

[14] = NCI Yeast Anticancer Drug Screen. Data for the mlh1 rad18 strain (AID 175); conditions: S. cerevisiae mlh1 rad18 strain growth inhibition, active compounds read high
Summary of the method: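 Steps: expose repair-defective yeast to compound; measure growth; express inhibition against vehicle-treated controls.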

[15] = NCI Yeast Anticancer Drug Screen. Data for the rad18 strain (AID 177); conditions: S. cerevisiae rad18 mutant growth inhibition, active compounds read high
Summary of the method: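 Measured value is growth inhibition of a yeast strain bearing a DNA repair alteration, referenced to vehicle-treated cells.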

[16] = at 5.0 µM (retest, dose inferred, filed as 0.5)
[17] = at 50.0 µM (retest, dose inferred, filed as 5.0)

Measured: growth inhibition

CN(C)CCC(=O)c1c[nH]c2ccccc12
inactive: [1]; at 1.2 µM -18% | [1]; at 3.7 µM -7% | [1]; at 11.0 µM -7% | [1]; at 33.0 µM -19% | [1]; at 100.0 µM 18% | [2]; at 1.2 µM -17% | [2]; at 3.7 µM 24% | [2]; at 11.0 µM 16% | [2]; at 33.0 µM 39% | [2]; at 100.0 µM 54% | [3]; at 1.2 µM -38% | [3]; at 3.7 µM -10% | [3]; at 11.0 µM -39% | [3]; at 33.0 µM -16% | [3]; at 100.0 µM 18% | [4]; at 1.2 µM -21% | [4]; at 3.7 µM -17% | [4]; at 11.0 µM -26% | [4]; at 33.0 µM 5% | [4]; at 100.0 µM 49% | [5]; at 1.2 µM -41% | [5]; at 3.7 µM -35% | [5]; [16] 67% | [5]; at 11.0 µM -24% | [5]; at 33.0 µM -8% | [5]; at 50.0 µM 37.7% | [5]; at 100.0 µM 64% | [6]; at 1.2 µM -23% | [6]; at 3.7 µM -29% | [6]; at 11.0 µM -9% | [6]; at 33.0 µM -2% | [6]; at 100.0 µM 18% | [7]; [16] 15% | [7]; [17] 57% | [7]; at 50.0 µM 63% | [8]; at 1.2 µM -11% | [8]; at 3.7 µM -14% | [8]; at 11.0 µM -14% | [8]; at 33.0 µM -6% | [8]; at 100.0 µM 8% | [9]; [17] 36% | [9]; at 50.0 µM 31.1% | [10]; at 1.2 µM -23% | [10]; at 3.7 µM -29% | [10]; [16] 22% | [10]; at 11.0 µM -36% | [10]; at 33.0 µM -35% | [10]; [17] 51% | [10]; at 50.0 µM 64.9% | [10]; at 100.0 µM 37% | [11]; at 1.2 µM -19% | [11]; at 3.7 µM -46% | [11]; at 11.0 µM -19% | [11]; at 33.0 µM -14% | [11]; at 100.0 µM 25% | [12]; at 1.2 µM -61% | [12]; at 3.7 µM -74% | [12]; at 11.0 µM -56% | [12]; at 33.0 µM -20% | [12]; at 100.0 µM 37% | [13]; at 1.2 µM -42% | [13]; at 3.7 µM -33% | [13]; at 11.0 µM -34% | [13]; at 33.0 µM 14% | [13]; at 100.0 µM 54% | [14]; [16] 47% | [14]; at 50.0 µM 45.8% | [15]; at 1.2 µM -55% | [15]; at 3.7 µM -62% | [15]; at 11.0 µM -47% | [15]; at 33.0 µM 8% | [15]; at 100.0 µM 57%
active: [4]; [16] 82% | [4]; [17] 98% | [4]; at 50.0 µM 73.5% | [5]; [17] 98% | [9]; [16] 77% | [14]; [17] 97%

CCc1nc2ccc(N=Nc3c(O)ccc4ccccc34)cc2[nH]1
inactive: [1]; at 1.2 µM 14% | [1]; at 3.7 µM 10% | [1]; at 11.0 µM 19% | [1]; at 33.0 µM 30% | [2]; at 1.2 µM -5% | [2]; at 3.7 µM 4% | [2]; at 11.0 µM 23% | [2]; at 33.0 µM 63% | [3]; at 1.2 µM 0% | [3]; at 3.7 µM -10% | [3]; at 11.0 µM -6% | [3]; at 33.0 µM -2% | [4]; at 1.2 µM 6% | [4]; at 3.7 µM 6% | [4]; [16] -23% | [4]; at 11.0 µM 8% | [4]; at 33.0 µM 34% | [4]; [17] 25% | [5]; at 1.2 µM 0% | [5]; at 3.7 µM 7% | [5]; [16] -49% | [5]; at 11.0 µM 10% | [5]; at 33.0 µM 21% | [5]; [17] 65% | [6]; at 1.2 µM -15% | [6]; at 3.7 µM -29% | [6]; at 11.0 µM -20% | [6]; at 33.0 µM 32% | [7]; [16] -4% | [7]; [17] 21% | [8]; at 1.2 µM 2% | [8]; at 3.7 µM 1% | [8]; at 11.0 µM -5% | [8]; at 33.0 µM 9% | [9]; [16] 9% | [9]; [17] 41% | [10]; at 1.2 µM -3% | [10]; at 3.7 µM -11% | [10]; [16] -9% | [10]; at 11.0 µM -18% | [10]; at 33.0 µM 13% | [11]; at 1.2 µM -13% | [11]; at 3.7 µM 12% | [11]; at 11.0 µM -5% | [11]; at 33.0 µM 12% | [12]; at 1.2 µM -15% | [12]; at 3.7 µM -10% | [12]; at 11.0 µM -18% | [12]; at 33.0 µM 17% | [13]; at 1.2 µM 1% | [13]; at 3.7 µM 17% | [13]; at 11.0 µM 24% | [13]; at 33.0 µM 57% | [14]; [16] -22% | [14]; [17] 46% | [15]; at 1.2 µM -8% | [15]; at 3.7 µM -10% | [15]; at 11.0 µM 1% | [15]; at 33.0 µM 21%
active: [1]; at 100.0 µM 96% | [2]; at 100.0 µM 93% | [3]; at 100.0 µM 96% | [4]; at 50.0 µM 89% | [4]; at 100.0 µM 95% | [5]; at 50.0 µM 93.2% | [5]; at 100.0 µM 93% | [6]; at 100.0 µM 93% | [7]; at 50.0 µM 92.5% | [8]; at 100.0 µM 95% | [9]; at 50.0 µM 91.9% | [10]; [17] 92% | [10]; at 50.0 µM 92.2% | [10]; at 100.0 µM 95% | [11]; at 100.0 µM 96% | [12]; at 100.0 µM 95% | [13]; at 100.0 µM 95% | [14]; at 50.0 µM 90.1% | [15]; at 100.0 µM 95%

O=C(Cc1ccccc1F)NC1=C(Cl)C(=O)c2ccccc2C1=O
inactive: [1]; at 1.2 µM 1% | [1]; at 3.7 µM 0% | [1]; at 11.0 µM 0% | [1]; at 33.0 µM 9% | [1]; at 100.0 µM 17% | [2]; at 1.2 µM 40% | [2]; at 3.7 µM 43% | [2]; at 11.0 µM 51% | [2]; at 33.0 µM 48% | [2]; at 100.0 µM 59% | [3]; at 1.2 µM -2% | [3]; at 3.7 µM 11% | [3]; at 11.0 µM 8% | [3]; at 33.0 µM 3% | [3]; at 100.0 µM 14% | [4]; at 1.2 µM 20% | [4]; at 3.7 µM 26% | [4]; [16] 14% | [4]; at 11.0 µM 13% | [4]; at 33.0 µM 22% | [4]; [17] 4% | [4]; at 50.0 µM 30.8% | [4]; at 100.0 µM 37% | [5]; at 1.2 µM 41% | [5]; at 3.7 µM 45% | [5]; [16] -16% | [5]; at 11.0 µM 46% | [5]; at 33.0 µM 55% | [5]; [17] 50% | [5]; at 50.0 µM -14.2% | [5]; at 100.0 µM 69% | [6]; at 1.2 µM -26% | [6]; at 3.7 µM -12% | [6]; at 11.0 µM -8% | [6]; at 33.0 µM 19% | [6]; at 100.0 µM 38% | [7]; [16] 1% | [7]; [17] 54% | [7]; at 50.0 µM 11.4% | [8]; at 1.2 µM 1% | [8]; at 3.7 µM 18% | [8]; at 11.0 µM 19% | [8]; at 33.0 µM -1% | [8]; at 100.0 µM 27% | [9]; [16] 33% | [9]; [17] 45% | [9]; at 50.0 µM 24.3% | [10]; at 1.2 µM 14% | [10]; at 3.7 µM 17% | [10]; [16] -6% | [10]; at 11.0 µM 27% | [10]; at 33.0 µM 47% | [10]; at 50.0 µM 54% | [11]; at 1.2 µM -9% | [11]; at 3.7 µM 3% | [11]; at 11.0 µM -8% | [11]; at 33.0 µM -1% | [11]; at 100.0 µM -4%
active: [10]; [17] 70% | [10]; at 100.0 µM 73%
